# Compound activity from PubChem.
# Most compounds without a hit are left out; they make up all but 11% or so of the library.
# 12-hLO inh – qHTS Assay for Inhibitors of 12-hLO (12-human lipoxygenase). actives 0.12% (n = 150,000). Polyunsaturated fatty acid lipoxygenase ALOX12 (Homo sapiens), P18054. Potency, µM (highest dose often 57.1 µM), for the others: top-dose activity change, negative = inhibition, usual class: inhibitors. purified 12-hLO, xylenol orange hydroperoxide absorbance; also: potency is read from the fitted curve at half-maximal effect; nearly all actives have a fitted effect of over 55% in size
#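 150 nM 12hLO, 25 mM Hepes pH 7.0 + 0.01% Triton X-100; cpd preinc 15 min RT; 40 uM arachidonic acid, 30 min RT; Fe-XO 30 min; A573/A405 ratio as read-out.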
# HPGD inh – qHTS Assay for Inhibitors of HPGD (15-Hydroxyprostaglandin Dehydrogenase). AID 894, 2007. actives 4.3% (n = 150,000). Potency, µM, for inactives: at the highest dose activity change, negative = inhibition, hits mostly inhibitors. 15-hydroxyprostaglandin dehydrogenase [NAD(+)] (Homo sapiens), P15428. purified HPGD, NADH fluorescence kinetic, PGE2 substrate; active = well fitted inhibition curve with a large enough effect, not every such curve was filed as active; inconclusive = small, poorly fitted or top-dose-only effect, or another doubt; inactive = no such curve, though single readings can be large or run the other way; also: potency is read from the fitted curve at half-maximal effect
# Target sequence (P15428 whole entry, looked up): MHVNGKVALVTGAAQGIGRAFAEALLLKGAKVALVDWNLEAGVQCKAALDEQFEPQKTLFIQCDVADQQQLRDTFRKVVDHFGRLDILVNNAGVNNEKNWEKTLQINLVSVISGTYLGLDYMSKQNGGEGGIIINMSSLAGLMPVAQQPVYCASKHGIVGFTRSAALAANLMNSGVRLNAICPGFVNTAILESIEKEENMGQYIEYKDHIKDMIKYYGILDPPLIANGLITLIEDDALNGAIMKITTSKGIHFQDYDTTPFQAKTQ
#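 20 nM HPGD preincubated 15 min at room temperature with compound in 50 mM Tris-HCl pH 8, 0.01% Tween 20. Started with 1 mM NAD+ and 30 uM prostaglandin E2; NADH fluorescence (360/450 nm) read 5 times over 30-s intervals, last minus first.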
# ALDH1A1 block – qHTS Assay for Inhibitors of Aldehyde Dehydrogenase 1 (ALDH1A1). Aldehyde dehydrogenase 1A1 (Homo sapiens), P00352. Purified ALDH1A1, NADH fluorescence, propionaldehyde substrate. Potency, µM (titrated, usually from 75.3 µM), without a hit: top-dose activity, negative = inhibition, actives largely listed as inhibitors. actives 7.3% (n = 220,000). AID 1030, 2008; active = well fitted inhibition curve with a large enough effect, not every such curve was filed as active; inconclusive = small, poorly fitted or top-dose-only effect, or another doubt; inactive = no such curve, though single readings can be large or run the other way;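 also: potency is read from the fitted curve at half-maximal effect; plate controls were no enzyme wells and a reference inhibitor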
# IMPase cell inh – qHTS Assay for Identifying the Cell-Membrane Permeable IMPase Inhibitors; Inositol monophosphatase 1 (Rattus norvegicus), P97697; CHO-M1 cells, IP1 accumulation, HTRF TR-FRET ratio; 120,000 tested, under 10 active; inhibition (IP1 accumulation), % at 46.1 µM; AID 901, 2007; active = well fitted curve in the direction sought with a large enough effect in the signal ratio, not every such curve was filed as active; inconclusive = small, poorly fitted or top-dose-only effect, or a change in a side signal; inactive = no such curve, though single readings can be large or run the other way; the % refers to the signal ratio;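 also: cells stimulated with carbachol in lithium chloride buffer; plate controls were DMSO basal wells for no effect and reference inhibitor wells for full effect; higher means more IMPase inhibition seen as more IP1 and lower FRET ratio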
# Target sequence (P97697 whole entry, looked up): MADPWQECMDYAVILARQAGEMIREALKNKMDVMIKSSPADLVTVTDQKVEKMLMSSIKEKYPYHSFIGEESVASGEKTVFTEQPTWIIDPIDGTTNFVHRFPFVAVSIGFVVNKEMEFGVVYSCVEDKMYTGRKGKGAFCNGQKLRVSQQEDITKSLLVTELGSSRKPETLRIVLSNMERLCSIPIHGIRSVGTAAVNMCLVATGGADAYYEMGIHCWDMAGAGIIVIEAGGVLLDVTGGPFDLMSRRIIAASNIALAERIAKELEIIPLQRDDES
#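 The IP-One HTRF competitive assay in carbachol-stimulated CHO-M1 cells quantifies cellular IP1. Compounds spanned up to 46 uM final, and activity is expressed as AC50 from concentration-response fits of the ratio and donor data.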
# IMPase Li inh – qHTS Assay for Identifying the Cell-Membrane Permeable IMPase Inhibitors: Potentiation with Lithium; CHO-M1 cells, IP1 TR-FRET (IP-One), carbachol + lithium; actives 0.35% (n = 210,000); Potency, µM (doses to about 59.4 µM), inactives show at the top dose activity, negative = IMPase inhibition, hits mostly inhibitors;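 also: IP1 builds up when IMPase is blocked and the TR-FRET signal falls; potency is read from the fitted curve at half-maximal effect; plate controls were basal vehicle for no effect and high inhibitor control for full effect; nearly all actives have a fitted effect of over 50% in size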
#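 Steps: plate 2000 CHO-M1 cells per well and culture 16–30 h; add compound and lithium; incubate 30 min, 37C; add d2-IP1 tracer and Eu cryptate anti-IP1 antibody in lysis buffer; read after 10 min at room temperature.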
# PNC inhibitor – High Content Assay for Compounds that inhibit the Assembly of the Perinucleolar Compartment; activity change (PNC), negative = inhibition, % at 10 µM; PC3M PTB-GFP, PNC prevalence imaging, 16 h; active compounds read low; actives 3.1% (n = 140,000);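 active = readout at or below -70, meaning at least 70% loss of cells showing the perinucleolar compartment, a nuclear body marking cancer cells; inconclusive = readout between -30 and a set limit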;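 also: plate controls were DMSO wells for no effect and camptothecin positive control wells for full effect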
#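 PC3M cells stably expressing PTB-GFP, 750–1000 cells/well, treated 16 h at 37 °C with compound (23 nl of library stock), in duplicate. After paraformaldehyde fixation and Hoechst stain, imaged at 20x; PNC prevalence scored by image analysis.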
# * = called active by the depositor; ? = inconclusive; . = no result shown; [ ] = remark or other dose. Unless noted, calls follow the shape of the dose curve; as a rule, active = well fitted curve in the direction sought with a large enough effect; inconclusive = small, poorly fitted or top-dose-only effect, or another doubt; inactive = no such curve, though single readings can be large; an effect the other way counts as inactive or inconclusive. Unless noted, % is scaled to controls: 0 for no effect and ±100 for the full control effect.
SMILES,12-hLO inh,HPGD inh,ALDH1A1 block,IMPase cell inh,IMPase Li inh,PNC inhibitor
O=C(O)[C@H]1NCCC[C@H]1C(=O)O,.,-12.9%,-3.7%,.,4.9%,.
O=c1c(CCc2ccccc2)nc2cnc(N3CCOCC3)nc2n1C[C@H]1CCCO1,4.8%,?,?,.,?,.
CCOC(=O)c1c(NC(=O)CCCC(=O)O)sc2c1CCC2,.,.,-0.2%,.,1.7%,.
O=C1C2CCCN2C(c2ccc(F)cc2)N1c1ccc(Cl)cc1 (configuration not stated),-12.9%,-3.0%,-14.0%,-3.4,18.3%[38.3 µM],-98.4*
CCOC(=O)c1c(-c2cccs2)csc1N,.,.,?,.,-1.6%,.
Cc1ccccc1OCC(O)Cn1c(NCc2ccccc2)nc2c1c(=O)[nH]c(=O)n2C (configuration not stated),-9.2%,-0.8%,2.0%,8.1,-13.8%[38.3 µM],24.4
CC(C)Oc1cccc(C(=O)NC(=S)Nc2ccc3c4c(cccc24)CC3)c1,?,.,-7.8%,?,.,21.6
S=c1[nH]nc(-c2ccccc2)n1/N=C/C=C/c1ccco1,-7.0%,11.2µM*,?,15.5,7.5%,19.2
CCOc1cc(CNc2ccc(N3CCOCC3)cc2)cc(Br)c1OCC,?,-6.9%,?,.,6.1%,-113.4*
COc1ccc(CC(=O)Nc2cc(=O)n(C)c(=O)n2C)cc1OC,.,.,17.2%,.,-3.4%,.
CC(=O)N(C1=C(O)c2ccccc2C(=O)C1=O)C1CCCCC1,-2.7%,-26.3%,10µM*,1.6,22.1%[38.3 µM],11.7
CCN1C(=O)c2cccc3c(S(=O)(=O)Nc4ncccc4C)ccc1c23,-5.5%,-25.4%,10µM*,-5.6,-2.5%[38.3 µM],32.7
O=C(N/N=C/c1ccc(Cl)cc1Cl)C1CCN(c2ncc(C(F)(F)F)cc2Cl)CC1,0.9%,-22.4%,3.55µM*,1.6,-0.7%[38.3 µM],97.0
CC(NC(=S)N1CCOCC1)c1ccccc1 (configuration not stated),-0.6%,-6.1%,-4.0%,.,-9.6%,-121.5*
COc1ccc(S(=O)(=O)Nc2ccccc2C)cc1C(=O)N1CCOCC1,.,.,10µM*,.,23.5%,.
COc1ccc(-c2nc3cnc(N4CCOCC4)nc3n(C3CC3)c2=O)cc1,.,.,?,.,-9.5%,.
Cc1cc(C)n(-c2nc3cc(Cl)ccc3nc2N2CCN(c3cccc(C)c3C)CC2)n1,.,.,.,-1.7,.,.
Cc1ccc(C)n1-c1ccc(C(=O)NCC2CCCO2)cc1 (configuration not stated),0.9%,8.91µM*,-9.6%,-2.7,3.8%[38.3 µM],5.6
Cc1ccc(O)c(-c2cc(C(=O)Nc3ccc(S(=O)(=O)Nc4nc(C)cc(C)n4)cc3)[nH]n2)c1,-0.2%,0.891µM*,2.8%,.,-2.6%,16.0
O=S(=O)(c1ccc(Cl)cc1)n1ccc2cccnc21,-3.1%,-11.2%,2.8%,-0.1,11.5%,-100.0*
C=C(C)CSc1ncc(-c2cccc(C(F)(F)F)c2)cn1,-10.1%,-6.5%,?,-2.6,-3.3%[38.3 µM],-27.3
CCOC(=O)C/C(N)=N/N(C)c1ncc(C(F)(F)F)cc1Cl,.,.,0.4%,.,1.2%,.
CS(=O)(=O)N(CC(=O)NCc1ccco1)c1ccc(OCc2ccccc2)cc1,.,.,18.9µM*,.,1.4%,.
CC1CN(S(=O)(=O)c2ccc(C(=O)Nc3nnc(-c4ccco4)o3)cc2)CC(C)O1 (configuration not stated),.,.,-6.4%,.,2.0%,.
COc1cccc(C2=CC(c3cc(OC)ccc3OC)n3nnnc3N2)c1 (configuration not stated),-10.0%,-13.4%,25.1µM*,10.0,34.4%[38.3 µM],27.7
SMILES,12-hLO inh,HPGD inh,ALDH1A1 block,IMPase cell inh,IMPase Li inh,PNC inhibitor
O=C1C(=O)N(CCN2CCOCC2)C(c2ccccn2)/C1=C(/O)c1ccccc1 (configuration not stated),-12.0%,-20.4%,3.55µM*,-7.9,25.5%[38.3 µM],-26.8
O=C(Nc1nc(-c2ccco2)c(-c2ccco2)s1)C1CC(=O)N(c2ccc3c(c2)OCCO3)C1 (configuration not stated),?,?,1.12µM*,-1.2,33.9%[38.3 µM],0.0
Cc1nc(N2CCOCC2)c2nc(-c3ccccc3)n(CCN3CCCC3)c2n1,-0.5%,?,?,.,-2.6%,.
Cc1ccc(C(=O)/C=C/c2c[nH]c3ccccc23)cc1,?,?,25.1µM*,8.3,14.1%[38.3 µM],10.5
COc1cccc2cc(C(=O)CC3(O)C(=O)N(Cc4ccccc4)c4ccccc43)c(=O)oc12 (configuration not stated),-4.3%,-1.3%,0.0891µM*,-21.0,0.6%[38.3 µM],8.8
COCC(=O)N1CCC2(CC1)CN(c1ccncc1)C2,-2.7%,-5.2%,0.5%,.,17.0%,.
COc1cccc(CN2CC(O)=C(c3nc(-c4ccc(Cl)cc4)cs3)C2=N)c1,-25.0%,-24.5%,?,18.2,5.62µM*,0.4
O=C(CSc1nc2cccnc2n1Cc1ccccc1)NCc1ccco1,2.9%,31.6µM*,25.1µM*,1.1,10.1%[38.3 µM],31.5
O=C(NNC(=O)c1sc2ccccc2c1Cl)Nc1ccc(Cl)cc1,-0.9%,-7.7%,8.91µM*,-3.8,-15.7%[38.3 µM],-28.0
CCc1ccc(C2CC(=O)Nc3cc4c(cc32)OCO4)cc1 (configuration not stated),.,.,.,3.5,.,.
CC(=O)NC(=S)Nc1ccc2oc(=O)ccc2c1,.,.,8.91µM*,.,.,.
C=CC(=O)N=c1sc2ccccc2n1-c1ccccc1,.,.,0.224µM*,.,20.8%,.
COc1ccccc1-n1nnnc1SCc1ccccc1,-0.9%,-11.6%,?,8.1,9.0%[38.3 µM],-11.6
CC(=O)NC(Cc1ccc(C(C)C)cc1)C(=O)NC1CCN(C(=O)c2cccc(C)c2)CC1 (configuration not stated),.,.,25.1µM*,.,-1.2%,.
Cn1c(=O)c2[nH]c(CS(=O)(=O)Cc3nc4c([nH]3)c(=O)n(C)c(=O)n4C)nc2n(C)c1=O,-5.8%[11.4 µM],-16.8%,?,.,0.6%,.
CCCn1c2ccccc2c2nnc(SCC(=O)OC)nc21,-4.2%,.,14.1µM*,0.1,.,?
CCN1/C(=C2/SC(=S)NC2=O)Sc2ccccc21,.,.,?,.,2.7%,.
Cn1c(=O)n(C)c2cc(NC(=O)c3cc4ccccc4o3)ccc21,-0.9%,-16.4%,?,-8.6,26.2%[38.3 µM],?
O=C(c1ccncc1)N1CCC2(CC1)CN(c1ncccn1)C2,4.0%,?,?,.,-10.3%,.
N#C[C@H]1CN[C@H](N)N[C@@H]1N,-4.6%[11.4 µM],-4.3%,4.6%[13.5 µM],.,-22.1%,.
CCOc1cc(C)cc2oc(=O)cc(-c3ccccc3)c12,2.9%,-12.3%,22.4µM*,10.8,54.4%[38.3 µM],-23.1
